The record followed here is PubChem BioAssay AID2314 (National Center for Advancing Translational Sciences (NCATS), 2010).

About 37,000 (12%) of roughly 300,000 compounds were called active. Many of the other results were omitted from the sample, so actives are more common in it than they were. Unmarked numbers belong to inactive results. No stated cut-off is given here; in the data, active means max response mostly above about 13% (no sharp cut-off); inactive means mostly below about 14%.

A short description of this assay: Cycloheximide Counterscreen for Small Molecule Inhibitors of Shiga Toxin. Further: read at 38.3 µM for the half of the compounds with a filed dose; 0% is about no effect. Conditions: cell reporter, cycloheximide protein synthesis inhibition counterscreen; stronger effect = higher value. On the technique in general: A counterscreen serves to expose hits that act by an unwanted route or on another target.
Regarding `CN(C)CCOCCOc1ccc(Cl)c2ccccc12`, the max response was -1.16%.

In the case of `O=S(=O)(c1cccc(-c2nnc3n2CCCCC3)c1)N1CCOCC1`, the max response is -0.622%. Regarding `CCc1ccccc1NC1c2ccccc2C(=O)N1c1cccnc1` (configuration not stated), the max response is 1.65%. In the case of `CN1CCN(Cc2c(C(=O)N3CCc4ccccc4C3)nc3ccc(Cl)cn23)CC1`, the max response was -1.69%.

Regarding `Cc1ccc(C(=O)NNC(=O)OC(C)(C)C)c(Cl)c1`, the max response was 23.3% (active). For `Cc1cc(C)c(S(=O)(=O)N2CCOCC2)cc1C`, the max response is 1.22%. To `c1coc(CNc2ncnc3ccccc23)c1` belongs -1.39%; to `CCOC(=O)c1ccc(NC(=O)c2nc[nH]c2C(=O)N[C@@H](CCCCNC(=O)OC(C)(C)C)C(=O)OC(C)(C)C)cc1`, -6.86%; to `Nc1c(C(=O)c2cccs2)sc2nsc(SCCN3CCCCC3)c12`, 24.4% (active).

Consider `COC(=O)c1ccc(/C=C2/C(=O)Oc3ccccc32)cc1`, for which the max response is -4.87%. Next, `O=S(=O)(c1ccccc1)c1nc(-c2ccccc2)oc1NCCCN1CCOCC1`: -2.06%; `COc1ccccc1C(=O)NC(=S)Nc1ccccc1N1CCCCC1`: 18.9% (active); `CC(=C1C(=O)c2ccccc2C1=O)N1CCN(c2ccccn2)CC1`: 4.62%. In the case of `O=S(=O)(Cc1nnnn1-c1ccc(Br)cc1)c1ccc(F)cc1`, the max response is -2.53%. For `Cc1nn(-c2ccccc2)c(C)c1C(=O)OCC(=O)NC(=O)NC1CCCCC1`, the max response was 2.3%.

Regarding `CCOC(=O)C1CCCN(Cc2nc(N)nc(Nc3ccc(C)cc3)n2)C1` (configuration not stated), the max response is 0.836%. To `Cc1ccc(C)c(NC(=O)CSc2nc3c(oc4ccccc43)c(=O)n2-c2ccccc2)c1` belongs 0.718%; to `CO/N=C(\N)c1ccc([N+](=O)[O-])cc1`, 0.264%; to `Cc1cc(C)cc(OCC(=O)NNC(=O)CCN2C(=O)c3ccccc3C2=O)c1`, -0.614%. Next, `O=C(Cc1cccc2ccccc12)Nc1ccc2oc(-c3ccccc3)nc2c1`: 51.7% (active). Next, `CCOC(=O)C1(Cc2cccc(OC)c2)CCN(C(C)CC(C)(C)O)CC1` (configuration not stated): -3.86%; `COc1ccccc1OCc1nc2ccccc2s1`: 27.4% (active).

In the case of `CCOc1ccccc1NC(=O)CCc1nnc2ccc(NCc3ccco3)nn12`, the max response was 2.03%. Next, `CCc1ccc(-c2nnn(Cc3nn[nH]n3)n2)cc1`: -4.49%; `O=C(NCc1ccc2c(c1)OCO2)c1cc2c(s1)CS(=O)(=O)C2`: -5.16%. For `O=C1NC(=Nc2ccc(Cl)cc2)SC1Cc1cccc(Cl)c1Cl` (configuration not stated), the max response was -3.08%. To `CCOC(=O)C1(CCOc2ccccc2)CCN(C(=O)c2cncs2)CC1` belongs 1.41%. Next, `COC(=O)c1ccc(S(=O)(=O)NCc2ccccc2)n1C`: -1.21%. Next, `O=C(NCc1ccccn1)c1cc(-c2ccccc2Cl)on1`: 38.8% (active).

As to `Cc1ccc(S(=O)(=O)N(CCCN(C)C)Cc2ccc3c(c2)OCO3)cc1`, the max response was 1.74%. To `O=C(N/N=C/c1ccccn1)c1ccc(S(=O)(=O)N2CCCCCC2)cc1` belongs 73.8% (active); to `CCOCCCNC(=O)c1c[nH]c2cc(C)ccc2c1=O`, 15.4% (active). In the case of `O=C(c1cccc([N+](=O)[O-])c1)N1CCN(C(=O)c2ccco2)CC1`, the max response was -0.729%. Next, `CC(C)N(C(=O)Cn1cc(S(=O)(=O)CC(=O)N2CCOCC2)c2ccccc21)C(C)C`: 2.9%.

In the case of `Cc1ccsc1/C=N/n1c(=S)[nH]nc(C)c1=O`, the max response was -1.56%. To `Cc1ccc(-n2c(SCC(=O)NCCC3=CCCCC3)nc3n[nH]c(C)c3c2=N)cc1Cl` belongs -7.25%; to `COc1ccc(NC(=O)Nc2cccc3cccnc23)cc1`, 55.8% (active); to `O=C1CSC2=NCN(c3ccccc3)CN12`, 1.46%. To `COc1ccc(-c2csc(NC3OC(=O)c4ccccc43)n2)cc1` (configuration not stated) belongs 20% (active); to `CN(c1ccc2nc3ccccc3c(=O)n2n1)C1CCCCC1`, -12.8%. To `CC(CNc1ccc([N+](=O)[O-])cc1)NC(=O)c1ccccc1Br` (configuration not stated) belongs -2.28%; to `CCOC(=O)c1ccc(NC(=O)c2ccc(NC(=O)C3CCCO3)cc2)cc1` (configuration not stated), 13.9%. Consider `COCc1nnc(NC(=O)CS(=O)(=O)Cc2ccccc2)s1`, for which the max response was 5.49%. Next, `Cc1c(Cl)cccc1NC(=S)NCc1ccc2c(c1)OCO2`: -1.28%; `O=C(CSC1=NCCS1)Nc1nc(-c2ccccc2)cs1`: 35.3% (active); `S=c1nc2ccccc2c2nc(-c3cccnc3)[nH]n12`: -3.11%. To `Cc1[nH]n(-c2ccc([N+](=O)[O-])cc2)c(=O)c1C=NCCN1CCN(C(=O)c2ccccc2F)CC1` belongs -3.41%; to `COC(=O)[C@@H](NC(=O)Nc1cc(Cl)ccc1C)C(C)C`, -5.71%.

As to `Cc1ccc(CC2C(=O)N(c3ccc(F)cc3)C(=O)C2C)cc1` (configuration not stated), the max response is 7.99%. Next, `Cc1ccc(/C=N/NC(=O)CSc2ccccn2)o1`: 17.1%. Next, `O=C(O)/C=C/C(=O)Nc1ccc(F)cc1F`: 7.97%.

Take `O=C(Nc1ccccc1F)c1ccccc1-c1ccccc1`: the max response was -1.34%. To `Cc1nc(NC(=O)C23CCC(C)(C(=O)O2)C3(C)C)sc1C` (configuration not stated) belongs -1.47%; to `CC(=O)NCCC(=O)Nc1nc(-c2ccc3c(c2)OCCO3)cs1`, 36.2% (active).

In the case of `CC(=O)Nc1c2c(nn1-c1ccc(C)cc1C)CS(=O)C2` (configuration not stated), the max response was -1.87%. Consider `COc1ccc(C(=O)NC(=S)NC2CCCCC2)cc1`, for which the max response was 72.8% (active). With `CC(=O)Nc1ccc(NC(=O)[C@@H](NC(=O)c2cccc(C)c2)C(C)C)cc1`, the max response is -5.14%. Next, `COc1ccc(CNC(=O)c2ccc3oc(C(C)C)nc3c2)cc1`: 43.8% (active); `O=C(CCc1ccc(S(=O)(=O)NC2CCCCC2)cc1)NCc1ccccc1`: -1.16%; `CCOC(=O)c1c(-c2ccccc2)oc2ccc(OCC(N)=O)cc12`: -1.21%. Consider `COc1ccc(/C=N/N=C/c2c[nH]c(=O)c(C#N)c2Nc2ccccc2)cc1`, for which the max response was -2.7%. To `CCN(CC)S(=O)(=O)c1ccc(N(C)Cc2cccc(OC)c2OC)nc1` belongs 10.4%; to `CCCS(=O)(=O)N1CCC(CCOc2ccccc2)(C(=O)OCC)CC1`, -1.66%.

Regarding `O=C(Nc1ccc(NC(=O)c2ccco2)c(Cl)c1)c1cccc([N+](=O)[O-])c1`, the max response was 5.37%. To `COc1ccc(N2C(=O)C3C(C2=O)C(C(=O)c2ccccc2)N2CCCC32)cc1` (configuration not stated) belongs 2.35%; to `CCOC(=O)c1c(NC(=S)NC)sc2c1CCCC2`, 20.2%; to `Cc1cc(C)cc(NC(=O)C2CCCN(S(=O)(=O)c3ccc4[nH]c(=O)ccc4c3)C2)c1` (configuration not stated), 1.72%. To `COc1ccc(CCNC(=O)CCn2c(=O)c3ccccc3n(CC(=O)NCC3CCCO3)c2=O)cc1OC` (configuration not stated) belongs 11%; to `COc1ccc(CNS(=O)(=O)c2ccc(NC(=O)N3CCCCC3)cc2)cc1`, 2.3%. As to `O=C(CC(=O)N/N=C\c1cccc(Cl)c1Cl)NCc1ccccc1`, the max response is 8.71%. As to `COc1ccccc1NC(=O)C(C)OC(=O)CC1CCCC1` (configuration not stated), the max response is 0.793%. As for `O=C(Nc1cccc2cccnc12)C(F)(F)F`, the max response was -1.21%. Next, `COc1ccc(CCNC(=O)C(=O)Nc2ccc3nc4n(c(=O)c3c2)CCCCC4)cc1OC`: -0.998%; `O=C(CNC(=O)Cc1ccccc1)N=Nc1c(O)[nH]c2ccc(Br)cc12`: -2.22%; `COc1ccc(-c2cn3ccsc3n2)cc1`: 42.7% (active). Next, `CCN(CC)CCCNC(=O)c1cc(-c2cccc(Cl)c2)on1`: 0.892%.

Consider `O=C(/C=C/c1ccco1)NC(=S)N1CCCCC1`, for which the max response was 25.7% (active).

As for `CCN(CC)CCCNC(=O)CCc1ccccc1`, the max response was 10.2%.

Consider `COc1cccc(C(=O)N2CCC(n3nccc3NC(=O)C3CCOC3)CC2)c1` (configuration not stated), for which the max response was 2.44%. For the compound `O=C(Nc1ccc(-c2cscn2)cc1)C1CCCN(Cc2ccc(CO)o2)C1` (configuration not stated), the max response was 10.2%. `CS(=O)(=O)c1ccc(-c2nnn(CC(=O)Nc3ccc4c(c3)OCCO4)n2)cc1`: the max response is 15.4% (active). For `COc1ccc(/C=C/C(=O)OCC(=O)Nc2cccc(Oc3ccccc3)c2)c(OC)c1`, the max response was -2%. To `O=Cc1c(NCCc2cccc(F)c2)c2ccccc2[nH]c1=O` belongs 0.988%; to `CCc1cc(C(N)=O)c(NC(=O)c2ccc(OC)cc2)s1`, 19.3% (active). To `O=c1c2ccccc2nc2n1C(CSCc1ccccc1)CS2` (configuration not stated) belongs -1.46%; to `CNC(=O)c1sc(Nc2ccc(OCc3ccccc3)cc2)nc1C`, 10.4%. Consider `CCOc1ccc(NC(=O)COc2ccc(S(=O)(=O)N3CCCC3)cc2)cc1`, for which the max response is 1.08%.

As to `CCOC(=O)c1ccccc1NC(=O)CSc1nc2ccccc2c(=O)[nH]1`, the max response is -3.39%.

With `O=C1c2ccccc2C(=O)N1c1cccc2ccccc12`, the max response is -0.411%. `O=C(Nc1ccccc1Cl)NC1(C(=O)N2CCOCC2)CCCCC1`: the max response was -1.76%. Next, `C/C(=N\NS(=O)(=O)c1ccccc1)c1c(O)cc(C)oc1=O`: 3.15%. As to `CSCCC(NC(=O)c1ccc(Cl)cc1Cl)C(=O)NNC(=O)c1csc(N2CCOCC2)n1` (configuration not stated), the max response is 0.959%. Turning to `Cc1ccc2nc3c(cc(C(=O)NCCc4ccccc4)c(=N)n3CC3CCCO3)c(=O)n2c1` (configuration not stated), the max response is -3.51%. Next, `CCCCn1nc(C(=O)OCC(=O)Nc2sccc2C(N)=O)c2ccccc2c1=O`: 11.3%; `Cn1c(CNC(=O)C(C)(C)C)nc2ccccc21`: -0.534%. Consider `COc1ccnc2c1c(=O)n(Cc1cccc(F)c1)c(=O)n2C`, for which the max response is 6.46%. To `Cc1occc1C(=O)Nc1nnc(C2CCCCC2)s1` belongs 17.4% (active).
